Consider 76 compounds from PubChem BioAssay AID652062 (Broad Institute, 2013).

Each structure is given as a SMILES string. Hit rate of the full screen: of about 1,400 compounds, about 1,100 (79%) were called active.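 Rule for the calls: active = fitted half-maximal concentration of a falling signal no higher than twice the top valid dose in every test run; inconclusive = runs disagree, or flat partial inhibition, or poor fit; inactive = every run inactive: flat, wrong direction, or potency beyond limit.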 The set was probably picked from earlier hits. These entries were drawn from the full list. Results with a measured potency or affinity are listed apart.

The nature of the test: HIV-1 AD8 envelope cell-cell fusion blockers – cherry-pick, dose response (AID 652062). The following applies: HeLa-AD8 Env / CEM-CCR5 cell fusion, luciferase; at 35 µM (top of the series) unless noted.
On to `CCN(CC)S(=O)(=O)c1ccc(NC2c3ccccc3C(=O)N2Cc2ccc3c(c2)OCO3)cc1` (stereo unspecified), for which the activity change, negative = inhibition is -25.4%.

For `CCOc1ccc(NC2c3ccccc3C(=O)N2Cc2ccco2)cc1` (stereo unspecified), the activity change, negative = inhibition was determined as 51.2%.

For the compound `O=C(Nc1cccc(F)c1)c1cc(S(=O)(=O)N2CCC(C(=O)O)CC2)ccc1F`, the activity change, negative = inhibition worked out at 43.8%.

On to `O=C(Nc1ccc(Cl)cc1)C1CCCN(C2=NS(=O)(=O)c3ccccc32)C1` (stereo unspecified), for which the activity change, negative = inhibition is -27% [at 16 µM].

In the case of `Cc1noc(C)c1NC(=O)N(C)C[C@H]1OCCCC[C@H](C)Oc2ccc(NC(=O)c3ccccc3)cc2C(=O)N([C@H](C)CO)C[C@@H]1C`, the activity change, negative = inhibition is 107%.

`C[C@H](CO)N1C[C@H](C)[C@@H](CN(C)C(=O)Nc2cccc3ccccc23)OCCCC[C@H](C)Oc2ccc(N(C)C)cc2C1=O`: the activity change, negative = inhibition is -37.4%.

For the compound `O=C(N/N=C/c1ccc(-n2ccnc2)cc1)c1cccs1`, the activity change, negative = inhibition was 91.2%.

Consider `Clc1ccc2c(c1)C1=C(C(c3ccncc3)O2)C(c2ccc(Br)cc2)n2ncnc2N1` (stereo unspecified), for which the activity change, negative = inhibition worked out at 285% [at 16 µM].

For the compound `NC(Cc1ccc(F)cc1)c1csc(Nc2ccc(C(F)(F)F)cn2)n1` (stereo unspecified), the activity change, negative = inhibition was -26.6% [at 16 µM].

`Cc1cccc(/C=N\Nc2cn[nH]c(=O)c2Cl)c1`: the activity change, negative = inhibition was 183%.

For `COc1ccc(OC)c(CN2C(=O)c3ccccc3C2c2nnnn2-c2c(C)cccc2C)c1` (stereo unspecified), the activity change, negative = inhibition was -4.67%.

As for `COc1ccc(CCN2C(=O)c3[nH]nc(-c4ccccc4O)c3C2c2cccc(O)c2)cc1OC` (stereo unspecified), the activity change, negative = inhibition was 4.61%.

Turning to `CN(C(=O)c1cccc(NC(=O)Cc2cccc(NC(=O)C3CCCN(C(=O)C4CCC4)C3)c2)c1)C1CCC1` (stereo unspecified), the activity change, negative = inhibition was determined as 49.5%.

In the case of `COc1ccc(-c2nnc(Nc3nc4c(OC)cccc4s3)o2)cc1`, the activity change, negative = inhibition is -27.2%.

Turning to `O=C(CCN1CCCCC1)N[C@H]1CC[C@H](CCn2cc(-c3ccccc3)nn2)O[C@@H]1CO`, the activity change, negative = inhibition was -27.5%.

`O=C(Nc1cccc(F)c1)N[C@@H]1CC[C@H](CCNS(=O)(=O)c2cccc(Cl)c2)O[C@H]1CO`: the activity change, negative = inhibition came out at 101%.

`O=C(Cc1ccncc1)N[C@H]1CC[C@@H](CCn2cc(-c3ccccc3F)nn2)O[C@@H]1CO`: the activity change, negative = inhibition is -16.3%.

Take `O=C(CCN1CCCCC1)N[C@@H]1CC[C@@H](CCn2cc(-c3ccccc3)nn2)O[C@@H]1CO`: the activity change, negative = inhibition is -17.1%.

With `COc1ccccc1S(=O)(=O)n1cc(Cc2ccccc2)c(N)n1`, the activity change, negative = inhibition was -17%.

With `O=C(C[C@@H]1CC[C@@H](NC(=O)c2ccncc2)[C@H](CO)O1)NCCc1ccncc1`, the activity change, negative = inhibition was 38.7%.

Take `COc1ccc(Nc2cc(C)nc(NCc3ccccc3)n2)cc1`: the activity change, negative = inhibition was -69.2%.

Turning to `C[C@@H]1CN([C@H](C)CO)C(=O)c2cccc(NC(=O)c3ccncc3)c2O[C@@H]1CN(C)Cc1ccc(C(=O)O)cc1`, the activity change, negative = inhibition is 3.82%.

As to `C[C@@H]1CN([C@@H](C)CO)C(=O)c2cccc(NC(=O)c3cnccn3)c2O[C@H]1CN(C)Cc1ccc(Cl)c(Cl)c1`, the activity change, negative = inhibition came to 142% [at 16 µM].

Regarding `C[C@@H]1CN([C@@H](C)CO)C(=O)c2cccc(NC(=O)c3ccc(-c4nccs4)cc3)c2O[C@H]1CN(C)CC1CC1`, the activity change, negative = inhibition amounted to 28.5%.

On to `Cc1onc(-c2ccccc2)c1C(=O)OCCOc1cccc(Cl)c1`, for which the activity change, negative = inhibition was -18.8%.

In the case of `CC1(C)N=C(N)N=C(N)N1CCCCc1ccccc1`, the activity change, negative = inhibition came to 3.6%.

Regarding `CS(=O)(=O)N1CCN(c2ccccc2NC(=O)C(c2ccccc2)c2ccccc2)CC1`, the activity change, negative = inhibition came to 38.4%.

As for `O=C(O)C[C@@H]1C=C[C@@H](NC(=O)Nc2ccccc2)[C@H](CO)O1`, the activity change, negative = inhibition was 11.3%.

On to `O=C(O)C[C@@H]1CC[C@@H](NC(=O)c2ccncc2)[C@H](CO)O1`, for which the activity change, negative = inhibition stood at 28.7%.

Turning to `O=C(O)C[C@@H]1C=C[C@H](NC(=O)Nc2ccccc2)[C@H](CO)O1`, the activity change, negative = inhibition is -16.5%.

On to `Cc1cccc(C)c1N(CC(O)Cn1c2ccccc2c2ccccc21)S(C)(=O)=O` (stereo unspecified), for which the activity change, negative = inhibition was found to be 16%.

With `C[C@@H]1CN([C@H](C)CO)S(=O)(=O)c2ccc(-c3ccncc3)cc2O[C@@H]1CN(C)Cc1ccc(Oc2ccccc2)cc1`, the activity change, negative = inhibition was 160%.

As to `COc1ccccc1C#Cc1ccc2c(c1)O[C@@H](CN(C)Cc1ccncc1)[C@H](C)CN([C@H](C)CO)S2(=O)=O`, the activity change, negative = inhibition amounted to 10.1% [at 16 µM].

On to `Cc1ccc(-c2ccc3c(c2)O[C@@H](CN(C)Cc2cccnc2)[C@H](C)CN([C@H](C)CO)S3(=O)=O)cc1`, for which the activity change, negative = inhibition is -56.7%.

Turning to `COc1ccccc1CN1C(=O)CN(C2CCCCCC2)C(=O)C1c1ccc(F)cc1` (stereo unspecified), the activity change, negative = inhibition amounted to 20.3%.

Regarding `Cc1ccc(-n2nc3c(c2NC(=O)c2ccco2)CS(=O)C3)cc1` (stereo unspecified), the activity change, negative = inhibition was -28.9%.

In the case of `COc1ccccc1CN(C)C(=O)CN1CCN(C(=O)c2cccs2)CC1`, the activity change, negative = inhibition was -1.14%.

`O=C(C[C@@H]1C[C@@H]2c3cc(NC(=O)C4CCC4)ccc3O[C@@H]2[C@@H](CO)O1)NCc1ccc2c(c1)OCO2`: the activity change, negative = inhibition stood at 48.6%.

`CN(C)C(=O)C[C@H]1C[C@@H]2c3cc(NC(=O)NC4CCCCC4)ccc3O[C@@H]2[C@H](CO)O1`: the activity change, negative = inhibition was -20.7%.

In the case of `O=C(C[C@@H]1C[C@@H]2c3cc(NC(=O)C4CCC4)ccc3O[C@@H]2[C@@H](CO)O1)NCC(F)(F)F`, the activity change, negative = inhibition was determined as 37%.

In the case of `O=C(C[C@H]1C[C@@H]2c3cc(NC(=O)C4CCC4)ccc3O[C@@H]2[C@@H](CO)O1)NCC(F)(F)F`, the activity change, negative = inhibition amounted to 7.19%.

Turning to `O=C(C[C@@H]1C[C@H]2c3cc(NC(=O)NC4CCCCC4)ccc3O[C@H]2[C@@H](CO)O1)NCc1ccncc1`, the activity change, negative = inhibition was 17.5%.

For the compound `O=C(C[C@H]1C[C@@H]2c3cc(NC(=O)C4CCC4)ccc3O[C@@H]2[C@@H](CO)O1)NCc1ccc2c(c1)OCO2`, the activity change, negative = inhibition was 25.6%.

With `O=C(C[C@@H]1C[C@H]2c3cc(NC(=O)C4CCOCC4)ccc3O[C@H]2[C@@H](CO)O1)NCc1ccccc1`, the activity change, negative = inhibition stood at 37.3%.

With `O=C(C[C@@H]1C[C@@H]2c3cc(NC(=O)C4CCOCC4)ccc3O[C@@H]2[C@H](CO)O1)NCCc1ccccc1`, the activity change, negative = inhibition was -21%.

As for `O=C(C[C@H]1C[C@H]2c3cc(NC(=O)Cc4ccncc4)ccc3O[C@H]2[C@@H](CO)O1)NCc1ccncc1`, the activity change, negative = inhibition was 20.8%.

For `O=C(C[C@@H]1C[C@@H]2c3cc(NC(=O)Nc4ccccc4)ccc3O[C@@H]2[C@@H](CO)O1)NCc1ccccc1`, the activity change, negative = inhibition worked out at 42.6% [at 30 µM].

With `O=C(C[C@H]1C[C@H]2c3cc(NC(=O)C4CCC4)ccc3O[C@H]2[C@@H](CO)O1)NCc1ccc2c(c1)OCO2`, the activity change, negative = inhibition was 38.8% [at 30 µM].

In the case of `O=C(C[C@@H]1C[C@@H]2c3cc(NC(=O)c4ccc5c(c4)OCO5)ccc3O[C@@H]2[C@@H](CO)O1)NCc1ccc(Oc2ccccc2)cc1`, the activity change, negative = inhibition is 0.613% [at 16 µM].

For `COc1ccc(S(=O)(=O)N(C)C[C@@H]2Oc3ccc(NC(=O)C4CCCCC4)cc3CC(=O)N([C@@H](C)CO)C[C@@H]2C)cc1`, the activity change, negative = inhibition was determined as 5.28% [at 16 µM].

`O=C(N[C@@H]1CC[C@H](CCNS(=O)(=O)c2ccc(F)cc2)O[C@@H]1CO)C1CC1`: the activity change, negative = inhibition came out at 21.6%.

Regarding `C[C@@]12C(=O)N(Cc3ccco3)CC(=O)N1[C@H]1c3ccccc3OC[C@@H]1[C@@H]2c1ccccc1`, the activity change, negative = inhibition stood at 2.22%.

Regarding `COc1cc2c(cc1OC)C(=O)N1[C@H]3c4cc(Cl)ccc4OC[C@@H]3[C@H](c3ccccc3)[C@]1(C)C(=O)N2`, the activity change, negative = inhibition is -26.3%.

On to `C[C@H]1NC(=O)[C@@]2(C)[C@H](c3ccccc3)[C@H]3COc4ccccc4[C@@H]3N2C1=O`, for which the activity change, negative = inhibition is 80.3%.

In the case of `Cc1cc(Cl)ccc1OCC(=O)NNC(=O)C1CSC2(C)CCC(=O)N12` (stereo unspecified), the activity change, negative = inhibition was determined as 1.11%.

Regarding `COc1ccc([Si](C)(C)[C@H]2[C@H](CCO)O[C@@]3(C(=O)N(Cc4cccc(N5CCOC5=O)c4)c4ccccc43)[C@@H]2C)cc1`, the activity change, negative = inhibition was 108%.

With `COc1ccc(S(=O)(=O)N2CCCCC2)cc1NC(=O)CN(Cc1ccco1)Cc1ccco1`, the activity change, negative = inhibition was -14.6%.

Consider `COc1ccc(S(=O)(=O)N2CCCCC2)cc1NC(=O)CCCOc1ccc(C)cc1`, for which the activity change, negative = inhibition was 3.18%.

On to `CCCCCCOc1ccc(OC(=O)c2ccncc2)cc1`, for which the activity change, negative = inhibition was -6.3%.

Consider `COc1ccc(-c2c(C)nn3c(C(F)(F)F)cc(C)nc23)cc1`, for which the activity change, negative = inhibition turned out to be 123%.

With `O=C(COC(=O)c1cc(S(=O)(=O)N2CCOCC2)ccc1O)NCc1ccc2c(c1)OCO2`, the activity change, negative = inhibition worked out at 28.5%.

On to `CC(=O)Nc1ccc(C(=O)OCC(=O)NC(=O)NCc2ccccc2)cc1`, for which the activity change, negative = inhibition was 16.9%.

`CSc1ncccc1C(=O)OCC(=O)Nc1ccc(C)c(S(=O)(=O)N2CCOCC2)c1`: the activity change, negative = inhibition is -12.3% [at 16 µM].

Consider `COCC(=O)Nc1ccc2c(c1)C(=O)N(C)C[C@@H](OC)[C@H](C)CN(C(C)=O)[C@H](C)CO2`, for which the activity change, negative = inhibition was determined as 28.2%.

`CO[C@H]1CN(C)C(=O)c2ccc(NC(=O)Nc3cccc(F)c3)cc2OC[C@@H](C)N(C(C)=O)C[C@H]1C`: the activity change, negative = inhibition came to 72.4%.

Consider `CO[C@H]1CN(C)C(=O)c2ccc(NC(=O)Nc3cccc(F)c3)cc2OC[C@H](C)NC[C@H]1C`, for which the activity change, negative = inhibition was 25.2%.

For `CCCC(=O)Nc1ccc2c(c1)OC[C@H](C)N(C(=O)CN(C)C)C[C@@H](C)[C@H](OC)CN(C)C2=O`, the activity change, negative = inhibition was -2.16%.

Turning to `CO[C@H]1CN(C)C(=O)c2cc(NC(=O)c3ccc(F)cc3)ccc2OC[C@H](C)N(C(=O)CN(C)C)C[C@@H]1C`, the activity change, negative = inhibition was 6.3%.

With `CCc1ccc(C(=O)CN2C(=O)NC(C)(c3ccc(C)cc3)C2=O)cc1` (stereo unspecified), the activity change, negative = inhibition is -27.5%.

On to `COc1cccc(S(=O)(=O)N(C)C[C@H]2Oc3cc(C4=CCCC4)ccc3S(=O)(=O)N([C@H](C)CO)C[C@@H]2C)c1`, for which the activity change, negative = inhibition is 27.1%.

Consider `C[C@H]1CN([C@@H](C)CO)C(=O)Cc2cc(NS(=O)(=O)c3ccccc3)ccc2O[C@@H]1CN(C)Cc1ccc(Cl)c(Cl)c1`, for which the activity change, negative = inhibition was -28.9%.

Consider `C[C@@H]1CN([C@H](C)CO)C(=O)c2cc(NS(=O)(=O)c3ccc(F)cc3)ccc2O[C@H]1CN(C)Cc1ccc(C(F)(F)F)cc1`, for which the activity change, negative = inhibition is -13.8%.

For `COc1ccc(-c2cn(CC[C@H]3CC[C@H](NS(=O)(=O)c4ccccc4C)[C@H](CO)O3)nn2)cc1`, the activity change, negative = inhibition came out at 2.4%.

As for `COc1ccccc1S(=O)(=O)N[C@H]1CC[C@H](CC(=O)N2CCN(C)CC2)O[C@H]1CO`, the activity change, negative = inhibition is -27.9%.

On to `COc1ccc(S(=O)(=O)N[C@@H]2CC[C@@H](CC(=O)NCCc3ccncc3)O[C@@H]2CO)cc1`, for which the activity change, negative = inhibition is -13%.

With `CNC[C@H]1Oc2c(NC(=O)Nc3ccc4c(c3)OCO4)cccc2C(=O)N([C@H](C)CO)C[C@@H]1C`, the activity change, negative = inhibition came out at 65.2%.
